# Measurements: PubChem BioAssay AID1159580 (chemical genetic matrix, 2015)
# Screen size: about 5,500 compounds; about 2,000 (36%) were called active. Another 18% or so got no clear call; they are omitted. The list shows a part of the results. Values without a mark were called inactive. No stated cut-off is given here; in the data, active means normalized growth mostly below about 0.91 (no sharp cut-off); inconclusive means no clear call, values can overlap the other calls; inactive means mostly above about 0.92.
# Assay: chemical genetic growth profiling, strain panel (AID 1159580);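 further: tested at 20 µM; growth read once vehicle control cultures reached saturation at 30 °C; 1 = growth at the plate median or of vehicle wells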
# Conditions: growth OD
# [1] = S. cerevisiae deletion strains, locus YDL101C, strain DUN1, stronger effect = lower value
# [2] = S. cerevisiae deletion strains, locus YHR030C, strain SLT2, stronger effect = lower value
smiles,measurement,setting,value
O=C1NC(=S)NC(=O)C1=Cc1cccc2ccccc12,normalized growth,"S. cerevisiae deletion strains, locus YAL013W, strain DEP1, stronger effect = lower value",0.975
same,normalized growth,"S. cerevisiae deletion strains, locus YBR229C, strain ROT2, stronger effect = lower value",0.989
same,normalized growth,"S. cerevisiae deletion strains, locus YCL061C, strain MRC1, stronger effect = lower value",0.97
same,normalized growth,[1],0.963
same,normalized growth,"S. cerevisiae deletion strains, locus YDR150W, strain NUM1, stronger effect = lower value",0.891
same,normalized growth,"S. cerevisiae deletion strains, locus YEL061C, strain CIN8, stronger effect = lower value",0.976
same,normalized growth,"S. cerevisiae deletion strains, locus YGR078C, strain PAC10, stronger effect = lower value",0.976
same,normalized growth,[2],0.709
same,normalized growth,"S. cerevisiae deletion strains, locus YHR087W, strain rtc3, stronger effect = lower value",0.913
same,normalized growth,"S. cerevisiae deletion strains, locus YJR075W, strain HOC1, stronger effect = lower value",0.928
same,normalized growth,"S. cerevisiae deletion strains, locus YKL190W, strain CNB1, stronger effect = lower value",1
same,normalized growth,"S. cerevisiae deletion strains, locus YLR039C, strain RIC1, stronger effect = lower value",0.841
same,normalized growth,"S. cerevisiae deletion strains, locus YLR058C, strain SHM2 (second series), stronger effect = lower value",0.99
same,normalized growth,"S. cerevisiae deletion strains, locus YLR085C, strain ARP6, stronger effect = lower value",0.907
same,normalized growth,"S. cerevisiae deletion strains, locus YLR262C, strain YPT6, stronger effect = lower value",0.879
same,normalized growth,"S. cerevisiae deletion strains, locus YML094W, strain GIM5, stronger effect = lower value",0.954
same,normalized growth,"S. cerevisiae deletion strains, locus YMR219W, strain ESC1, stronger effect = lower value",0.985
same,normalized growth,"S. cerevisiae deletion strains, locus YMR263W, strain SAP30, stronger effect = lower value",0.93
same,normalized growth,"S. cerevisiae deletion strains, locus YNL128W, strain TEP1, stronger effect = lower value",0.991
same,normalized growth,"S. cerevisiae deletion strains, locus YNL153C, strain GIM3, stronger effect = lower value",0.979
same,normalized growth,"S. cerevisiae deletion strains, locus YNL298W, strain CLA4 (second series), stronger effect = lower value",0.995
same,normalized growth,"S. cerevisiae deletion strains, locus YNL322C, strain KRE1, stronger effect = lower value",0.986
same,normalized growth,"S. cerevisiae deletion strains, locus YNR030W, strain Alg12, stronger effect = lower value",0.988
same,normalized growth,"S. cerevisiae deletion strains, locus YPL055C, strain LGE1, stronger effect = lower value",0.92
same,normalized growth,"S. cerevisiae deletion strains, locus YPL241C, strain CIN2, stronger effect = lower value",0.983
same,normalized growth,"S. cerevisiae deletion strains, locus YPR135W, strain CTF4, stronger effect = lower value",0.806
same,normalized growth,"S. cerevisiae strains, strain wild type, stronger effect = lower value",0.998
O=C1Nc2ccccc2/C1=C\c1cccc2ccccc12,normalized growth,"S. cerevisiae deletion strains, locus YAR019C, strain CDC15, stronger effect = lower value",0.97
same,normalized growth,"S. cerevisiae deletion strains, locus YBL105C, strain PKC1, stronger effect = lower value",0.955
same,normalized growth,"S. cerevisiae deletion strains, locus YBR135W, strain CKS1, stronger effect = lower value",0.971
same,normalized growth,"S. cerevisiae deletion strains, locus YBR136W, strain MEC1, stronger effect = lower value",0.97
same,normalized growth,"S. cerevisiae deletion strains, locus YBR160W, strain CDC28, stronger effect = lower value",0.977
same,normalized growth,"S. cerevisiae deletion strains, locus YDL017W, strain CDC7, stronger effect = lower value",0.963
same,normalized growth,"S. cerevisiae deletion strains, locus YDL028C, strain MPS1, stronger effect = lower value",0.972
same,normalized growth,[1],0.985
same,normalized growth,"S. cerevisiae deletion strains, locus YDL108W, strain KIN28, stronger effect = lower value",0.969
same,normalized growth,"S. cerevisiae deletion strains, locus YDL132W, strain cdc53, stronger effect = lower value",0.965
same,normalized growth,"S. cerevisiae deletion strains, locus YDL214C, strain PRR2, stronger effect = lower value",0.815
same,normalized growth,"S. cerevisiae deletion strains, locus YDR052C, strain DBF4, stronger effect = lower value",0.976
same,normalized growth,"S. cerevisiae deletion strains, locus YDR054C, strain cdc34, stronger effect = lower value",0.982
same,normalized growth,"S. cerevisiae deletion strains, locus YDR226W, strain ADK1, stronger effect = lower value",0.96
same,normalized growth,"S. cerevisiae deletion strains, locus YDR477W, strain SNF1, stronger effect = lower value",0.773
same,normalized growth,"S. cerevisiae deletion strains, locus YER123W, strain YCK3, stronger effect = lower value",0.777
same,normalized growth,"S. cerevisiae deletion strains, locus YER133W, strain GLC7, stronger effect = lower value",0.809
same,normalized growth,"S. cerevisiae deletion strains, locus YFL009W, strain cdc4, stronger effect = lower value",0.98
same,normalized growth,"S. cerevisiae deletion strains, locus YFL029C, strain CAK1, stronger effect = lower value",0.964
same,normalized growth,"S. cerevisiae deletion strains, locus YFR003C, strain YPI1, stronger effect = lower value",0.972
same,normalized growth,"S. cerevisiae deletion strains, locus YFR019W, strain FAB1, stronger effect = lower value",0.904
same,normalized growth,"S. cerevisiae deletion strains, locus YFR028C, strain CDC14, stronger effect = lower value",0.972
same,normalized growth,"S. cerevisiae deletion strains, locus YGR040W, strain KSS1, stronger effect = lower value",0.792
same,normalized growth,"S. cerevisiae deletion strains, locus YGR052W, strain FMP48, stronger effect = lower value",0.807
same,normalized growth,"S. cerevisiae deletion strains, locus YGR092W, strain DBF2, stronger effect = lower value",0.708
same,normalized growth,[2],0.663 (active)
same,normalized growth,"S. cerevisiae deletion strains, locus YHR079C, strain IRE1, stronger effect = lower value",0.73
same,normalized growth,"S. cerevisiae deletion strains, locus YHR082C, strain KSP1, stronger effect = lower value",0.741
same,normalized growth,"S. cerevisiae deletion strains, locus YHR205W, strain SCH9, stronger effect = lower value",0.668
same,normalized growth,"S. cerevisiae deletion strains, locus YIL147C, strain SLN1, stronger effect = lower value",0.968
same,normalized growth,"S. cerevisiae deletion strains, locus YJL095W, strain BCK1, stronger effect = lower value",0.718
same,normalized growth,"S. cerevisiae deletion strains, locus YJL128C, strain PBS2, stronger effect = lower value",0.914
same,normalized growth,"S. cerevisiae deletion strains, locus YJL157C, strain FAR1, stronger effect = lower value",0.796
same,normalized growth,"S. cerevisiae deletion strains, locus YJR016C, strain ILV3, stronger effect = lower value",0.966
same,normalized growth,"S. cerevisiae deletion strains, locus YJR066W, strain TOR1 (second series), stronger effect = lower value",0.738
same,normalized growth,"S. cerevisiae deletion strains, locus YJR066W, strain TOR1, stronger effect = lower value",0.798
same,normalized growth,"S. cerevisiae deletion strains, locus YKL048C, strain ELM1, stronger effect = lower value",0.886
same,normalized growth,"S. cerevisiae deletion strains, locus YKL067W, strain YNK1, stronger effect = lower value",0.855
same,normalized growth,"S. cerevisiae deletion strains, locus YKL101W, strain HSL1, stronger effect = lower value",0.816
same,normalized growth,"S. cerevisiae deletion strains, locus YKL193C, strain SDS22, stronger effect = lower value",0.968
same,normalized growth,"S. cerevisiae deletion strains, locus YKL203C, strain TOR2, stronger effect = lower value",0.857
same,normalized growth,"S. cerevisiae deletion strains, locus YLR113W, strain HOG1, stronger effect = lower value",0.667 (active)
same,normalized growth,"S. cerevisiae deletion strains, locus YLR133W, strain CKI1, stronger effect = lower value",0.803
same,normalized growth,"S. cerevisiae deletion strains, locus YLR403W, strain SFP1, stronger effect = lower value",0.727
same,normalized growth,"S. cerevisiae deletion strains, locus YML070W, strain DAK1, stronger effect = lower value",0.803
same,normalized growth,"S. cerevisiae deletion strains, locus YMR001C, strain CDC5, stronger effect = lower value",0.957
same,normalized growth,"S. cerevisiae deletion strains, locus YMR205C, strain PFK2 (second series), stronger effect = lower value",0.862
same,normalized growth,"S. cerevisiae deletion strains, locus YMR277W, strain FCP1, stronger effect = lower value",0.963
same,normalized growth,"S. cerevisiae deletion strains, locus YNL006W, strain LST8, stronger effect = lower value",0.964
same,normalized growth,"S. cerevisiae deletion strains, locus YNL020C, strain ARK1, stronger effect = lower value",0.784
same,normalized growth,"S. cerevisiae deletion strains, locus YNL161W, strain CBK1, stronger effect = lower value",0.96
same,normalized growth,"S. cerevisiae deletion strains, locus YNL183C, strain NPR1, stronger effect = lower value",0.784
same,normalized growth,"S. cerevisiae deletion strains, locus YNL207W, strain RIO2, stronger effect = lower value",0.958
same,normalized growth,"S. cerevisiae deletion strains, locus YNL222W, strain SSU72, stronger effect = lower value",0.971
same,normalized growth,"S. cerevisiae deletion strains, locus YNL307C, strain MCK1 (second series), stronger effect = lower value",0.752
same,normalized growth,"S. cerevisiae deletion strains, locus YOL078W, strain AVO1, stronger effect = lower value",0.973
same,normalized growth,"S. cerevisiae deletion strains, locus YOL136C, strain PFK27, stronger effect = lower value",0.808
same,normalized growth,"S. cerevisiae deletion strains, locus YOR061W, strain CKA2, stronger effect = lower value",0.867
same,normalized growth,"S. cerevisiae deletion strains, locus YOR119C, strain RIO1, stronger effect = lower value",0.885
same,normalized growth,"S. cerevisiae deletion strains, locus YOR231W, strain MKK1, stronger effect = lower value",0.807
same,normalized growth,"S. cerevisiae deletion strains, locus YOR329C, strain SCD5, stronger effect = lower value",0.966
same,normalized growth,"S. cerevisiae deletion strains, locus YPL031C, strain PHO85, stronger effect = lower value",0.738
same,normalized growth,"S. cerevisiae deletion strains, locus YPL153C, strain RAD53, stronger effect = lower value",0.78
same,normalized growth,"S. cerevisiae deletion strains, locus YPL204W, strain HRR25, stronger effect = lower value",0.699
same,normalized growth,"S. cerevisiae deletion strains, locus YPL209C, strain IPL1, stronger effect = lower value",0.967
same,normalized growth,"S. cerevisiae deletion strains, locus YPL256C, strain CLN2, stronger effect = lower value",0.694 (active)
same,normalized growth,"S. cerevisiae deletion strains, locus YPR025C, strain CCL1, stronger effect = lower value",0.972
same,normalized growth,"S. cerevisiae deletion strains, locus YPR106W, strain ISR1, stronger effect = lower value",0.959
same,normalized growth,"S. cerevisiae deletion strains, locus YPR111W, strain DBF20, stronger effect = lower value",0.949
same,normalized growth,"S. cerevisiae deletion strains, strain NNK1, stronger effect = lower value",0.953
same,normalized growth,"S. cerevisiae deletion strains, strain TSCII, stronger effect = lower value",0.965
